Laboratory results: PubChem BioAssay
Calls of active or inactive are those of the source. No rule for the calls is given here.

Assay: Brca1-Bard1 BiLC signal decrease – luminescence, single concentration, counter-screen for Mdm2/MdmX interaction inhibitor project, confirmation (AID 504668)
Conditions: Brca1/Bard1 bimolecular luciferase complementation counterscreen, at 8 µM, stronger effect = higher value

Row | Compound | inhibition
1 | Cc1cc([N+](=O)[O-])cc(/C=N\NC(=O)C2COc3ccccc3O2)c1O (stereo not given) | 27.6% (active)
2 | Cc1cc(C(=O)CCl)c(C)n1CCc1ccc(F)cc1 | 34.4% (active)
3 | Cc1cccc(NC(=S)N(CCCN2CCCC2)Cc2cccn2Cc2ccc(Cl)cc2)c1 | 23.4% (active)
4 | CCc1ccc(/C=C/C(=O)c2c(C)cc(C)[nH]c2=O)cc1 | 30.6% (active)
5 | CC(C)(C)c1cc(C(=O)N/N=C/c2ccccc2O)n(-c2ccccc2)n1 | 28.9% (active)
6 | Cc1cccc(NS(=O)(=O)c2ccc(C)c(C(=O)OCC(=O)Nc3cc(C)on3)c2)c1 | 32.1% (active)
7 | S=c1[nH]nc(-c2cc(-c3ccccc3)n[nH]2)n1/N=C/C(Br)=C/c1ccccc1 | 24.2% (active)
8 | Oc1c(C(c2ccc(Cl)cc2)N2CCCC2)cc(Cl)c2cccnc12 (stereo not given) | 32.9% (active)
9 | COC(=O)[C@@H]1C[C@]2(OC(=O)c3ccccc3)C=CC(=O)C[C@@H]2N1C(=O)OCc1ccccc1 | 34.4% (active)
10 | O=C(Nc1ccccc1)c1ccccc1NS(=O)(=O)c1ccc(Cl)s1 | 27.7% (active)
11 | CC[C@@H](C(=O)[C@@H](C)[C@@H](O)[C@H](C)CCc1ccc(C)c(O)c1C(=O)O)[C@H]1O[C@](CC)([C@H]2CC[C@](O)(CC)[C@H](C)O2)C[C@@H]1C | 35.2% (active)
12 | CC(C)(C)c1cc(Cl)c(O)c(NC(=S)NC(=O)c2cccnc2)c1 | 35.2% (active)
13 | O=C(CSCC(=O)Nc1ccccc1)N/N=C/c1c(O)ccc2ccccc12 | 28.3% (active)
14 | O=C(NNC(=O)c1ccccc1OCc1ccc(F)cc1)c1ccccc1O | 31.1% (active)
15 | Cc1ccc(C(=O)N/N=C/c2c(O)ccc3ccccc23)cn1 | 26.6% (active)
16 | CS(=O)(=O)Nc1ccccc1C(=O)Nc1cc(Cl)cc(Cl)c1 | 28.3% (active)
17 | COc1cccc(CNc2ncnc3ccc(-c4c(C)noc4C)cc23)c1 | 31% (active)
18 | CC(=O)c1ccc(Sc2nnnn2-c2ccccc2)c([N+](=O)[O-])c1 | 30.1% (active)
19 | O=C(CCS(=O)(=O)c1ccc(Cl)cc1)Nc1nc(-c2ccncc2)cs1 | 25.6% (active)
20 | COc1ccc([C@@H]2[C@@H]3C(=O)N(C(C)(C)C)C(=O)[C@@H]3[C@]3(Cc4ccc(Cl)cc4)C(=O)N(c4ccc(Br)cc4)C(=O)N23)cc1 | 26.6% (active)

Row | Compound | inhibition
21 | COc1cc([C@@H]2c3cc4c(cc3[C@@H](O[C@@H]3O[C@@H]5CO[C@@H](C)O[C@H]5[C@H](O)[C@H]3O)[C@H]3COC(=O)[C@H]23)OCO4)cc(OC)c1O | 31.6% (active)
22 | Cn1nnnc1Sc1ncnc2scc(-c3ccccc3Br)c12 | 25% (active)
23 | COc1ccc2[nH]c(C(=O)N/N=C/c3ccc(O)cc3O)cc2c1 | 31.2% (active)
24 | CCc1ccc2[nH]c3nc(N/N=C/c4ccc(O)cc4O)nnc3c2c1 | 29.3% (active)
25 | COc1ccc(C(=O)Nc2nc3c(s2)CCCC3)cc1S(=O)(=O)N1CCCc2ccccc21 | 23.4% (active)
26 | Cc1ccccc1-c1nc(CN2CCC(C(=O)NCCCN3CC(C)CC(C)C3)CC2)c(C)o1 (stereo not given) | 25.7% (active)
27 | O=C(Nc1ccc(Cl)cc1)Nc1ccc(Cl)c(Cl)c1 | 26.8% (active)
28 | O=C(NC(CSCc1ccccc1)C(=O)N/N=C/c1ccc(O)cc1O)c1ccc([N+](=O)[O-])cc1 (stereo not given) | 34.3% (active)
29 | COc1cc(/C=C/c2ccc3cccc(O)c3n2)cc(OC)c1OC | 27.2% (active)
30 | N=c1n(CCN2CCCCC2)c2ccccc2n1CC(O)c1cccc(Br)c1 (stereo not given) | 34.4% (active)
31 | Cc1cc(NC(=O)c2ccc(F)cc2F)n(-c2nc3ccccc3[nH]2)n1 | 29.6% (active)
32 | Oc1c(C(c2cccs2)N2CCN(c3ccccc3)CC2)ccc2cccnc12 (stereo not given) | 23.1% (active)
33 | COc1ccc(C(=O)C(CN2CCCC2)c2ccccc2)cc1 (stereo not given) | 27.6% (active)
34 | O=S(=O)(CCSc1nc2ccccc2o1)c1nc2ccccc2s1 | 35.6% (active)
35 | O=C(Nc1ccc(OC(F)(F)F)cc1)Nc1cccc([N+](=O)[O-])c1 | 35.8% (active)
36 | Cc1oc(-c2ccccc2Cl)nc1CSCC(=O)N1CCCC1 | 25.7% (active)
37 | CC(C)Cn1c(=O)c(C(=O)Nc2ccccc2S(N)(=O)=O)c(O)c2ccccc21 | 26.4% (active)
38 | COc1ccc(Nc2ncnc3ccc(Br)cc23)cc1OC | 30.5% (active)
39 | O=C(CCCN1C(=O)/C(=C\c2cccs2)SC1=S)Nc1cccnc1 | 25.5% (active)
40 | COc1ccccc1-c1cc(C(F)(F)F)nc(S(=O)(=O)CCCC(=O)Nc2cc(C)on2)n1 | 32.8% (active)
